Reference: PubChem BioAssay (NCATS)
Results filed as inconclusive are left out. A number with no mark means an inactive call. Activity calls are given as the source filed them. Calls follow the shape of the dose curve; as a rule, active = well fitted curve in the direction sought with a large enough effect in the repeat runs; inconclusive = weak or mixed curves; inactive = no such curve, though single readings can be large; an effect the other way counts as inactive or inconclusive.

Key:
[1] = biological target: Cytochrome P450 2D6 (Homo sapiens) (UniProt P10635); experiment: Cytochrome P450 family 2 subfamily D member 6 (CYP2D6) small molecule antagonists: luciferase biochemical (cell-free) qHTS assay (AID 1645840)
Sequence of Cytochrome P450 2D6 (Homo sapiens) (P10635 whole entry, looked up): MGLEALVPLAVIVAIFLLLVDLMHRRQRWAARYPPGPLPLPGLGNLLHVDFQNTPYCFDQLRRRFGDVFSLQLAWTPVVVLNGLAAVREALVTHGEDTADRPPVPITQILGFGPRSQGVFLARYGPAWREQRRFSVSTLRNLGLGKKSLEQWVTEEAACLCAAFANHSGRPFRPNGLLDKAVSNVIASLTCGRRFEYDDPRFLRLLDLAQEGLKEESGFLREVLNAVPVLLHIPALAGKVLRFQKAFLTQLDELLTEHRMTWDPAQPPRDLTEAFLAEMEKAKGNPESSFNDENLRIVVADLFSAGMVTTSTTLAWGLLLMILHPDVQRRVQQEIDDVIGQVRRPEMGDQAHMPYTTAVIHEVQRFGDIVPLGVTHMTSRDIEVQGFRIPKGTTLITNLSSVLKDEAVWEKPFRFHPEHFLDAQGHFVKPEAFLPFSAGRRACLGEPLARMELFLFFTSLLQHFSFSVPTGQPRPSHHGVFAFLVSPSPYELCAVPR
Summary of the method: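 P450-Glo CYP2D6 system: proluciferin substrate converted by enzyme to luciferin, read by luminescence proportional to activity. Enzyme-substrate mix with compound 10 min at room temperature, then NADPH regeneration 1 h before detection reagent.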

[2] = biological target: Cytochrome P450 2C9 (Homo sapiens) (UniProt P11712); experiment: Cytochrome P450 family 2 subfamily C member 9 (CYP2C9) small molecule antagonists: luciferase biochemical (cell-free) qHTS assay (AID 1645842)
Sequence of Cytochrome P450 2C9 (Homo sapiens) (P11712 whole entry, looked up): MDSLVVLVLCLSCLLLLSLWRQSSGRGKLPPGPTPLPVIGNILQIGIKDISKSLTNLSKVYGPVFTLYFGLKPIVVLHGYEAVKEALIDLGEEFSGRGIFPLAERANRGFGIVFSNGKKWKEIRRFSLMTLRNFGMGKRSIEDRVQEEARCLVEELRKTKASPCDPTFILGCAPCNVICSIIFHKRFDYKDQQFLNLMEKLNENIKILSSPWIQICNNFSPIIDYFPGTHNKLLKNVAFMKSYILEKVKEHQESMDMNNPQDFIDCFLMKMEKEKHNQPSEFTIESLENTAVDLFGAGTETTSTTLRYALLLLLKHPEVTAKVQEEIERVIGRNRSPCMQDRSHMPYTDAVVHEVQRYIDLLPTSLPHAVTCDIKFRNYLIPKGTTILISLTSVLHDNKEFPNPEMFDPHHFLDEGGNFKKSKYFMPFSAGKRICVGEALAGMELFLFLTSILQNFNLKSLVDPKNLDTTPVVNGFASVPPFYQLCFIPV
Summary of the method: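 P450-Glo CYP2C9 system: proluciferin substrate with enzyme in mix containing 0.4% BSA, 10 min at room temperature, then NADPH regeneration solution added and incubated 1 h at 37C. Detection reagent stopped reaction; luminescence read after 20 min as RLU.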
Also: nearly all actives have a fitted effect of over 55% in size.
Potency is read from the fitted curve at half-maximal effect.

SMILES	Potency [1]	Potency [2]
COc1cc(C(c2c(C)[nH][nH]c2=O)c2c(C)[nH][nH]c2=O)ccc1OC(=O)c1ccccc1F	inactive	10.7 µM (active)
COc1ccc(Cn2c(CCC(=O)Nc3ccc(C)c(C)c3)nc3cccnc32)cc1	inactive	7.56 µM (active)
COc1ccccc1Cn1cc(C(=O)c2ccc(Cl)cc2)c(=O)c2cc3c(cc21)OCCO3	2.68 µM (active)	2.68 µM (active)
CCOc1ccc(NC(=O)Cn2cc(C(=O)c3ccco3)c3ccccc32)cc1		4.77 µM (active)
CN(C)[S+](=O)([O-])c1ccc([S+](=O)([O-])N(Cc2ccccc2)Cc2ccccn2)cc1		5.35 µM (active)
